Measurements: PubChem BioAssay AID1030 (National Center for Advancing Translational Sciences (NCATS), 2008)
“And” between values parts separate entries of the source, which are not always exact repeats. Equal values may be shown once. Hit rate of the full screen: of about 220,000 compounds, about 16,000 (7.3%) were called active. Inconclusive results (about 25%) are left out. Calls follow the shape of the dose curve; as a rule, active = well fitted inhibition curve with a large enough effect (not every such curve was filed as active); inconclusive = small, poorly fitted or top-dose-only effect, or another doubt; inactive = no such curve, though single readings can be large or run the other way. Shown is part of a subset that was picked to be rich in actives.

Biological target: Aldehyde dehydrogenase 1A1 (Homo sapiens) (UniProt P00352)
Sequence (P00352 whole entry, looked up): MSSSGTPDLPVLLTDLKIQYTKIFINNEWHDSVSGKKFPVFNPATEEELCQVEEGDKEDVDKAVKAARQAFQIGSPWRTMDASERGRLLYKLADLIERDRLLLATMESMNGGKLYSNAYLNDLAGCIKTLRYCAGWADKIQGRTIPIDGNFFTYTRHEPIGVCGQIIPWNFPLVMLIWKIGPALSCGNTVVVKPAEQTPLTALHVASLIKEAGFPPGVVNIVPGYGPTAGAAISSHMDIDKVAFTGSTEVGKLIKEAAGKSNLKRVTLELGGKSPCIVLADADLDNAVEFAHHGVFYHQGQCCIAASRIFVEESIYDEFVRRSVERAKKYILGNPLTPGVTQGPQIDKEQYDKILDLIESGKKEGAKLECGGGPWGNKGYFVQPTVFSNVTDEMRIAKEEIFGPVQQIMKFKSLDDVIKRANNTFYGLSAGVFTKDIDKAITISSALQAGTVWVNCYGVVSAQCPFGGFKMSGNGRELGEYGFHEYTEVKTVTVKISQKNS
Test: qHTS Assay for Inhibitors of Aldehyde Dehydrogenase 1 (ALDH1A1);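 as to activity, negative = inhibition: plate controls were no enzyme wells and a reference inhibitor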
Conditions: Purified ALDH1A1, NADH fluorescence, propionaldehyde substrate; series mostly up to 75.3 µM; activity, negative = inhibition: at the top concentration
Potency is read from the fitted curve at half-maximal effect.

Row | Structure (SMILES) | activity, negative = inhibition | Potency
1 | CCN(CC)c1ccc2c(Nc3ccccc3)c(C=O)c(=O)oc2c1 | – | 1.58 µM (active)
2 | Cc1c(CCO)sc[n+]1CC(=O)OC12CC3CC(CC(C3)C1)C2 | 5.18% (inactive) | –
3 | CC(=O)Cn1ncc(N2CCOCC2)c(Br)c1=O | 3.21% (inactive) | –
4 | Cn1cnc([N+](=O)[O-])c1Sc1ccccc1 | – | 11.2 µM (active)
5 | O=C(c1ccc(Cl)c([N+](=O)[O-])c1)N1CCN(c2ccccc2)CC1 | 1.09% (inactive) | –
6 | COc1ccc(CC(=O)NC(C)CCc2ccccc2)cc1 (stereo not given) | – | 2.51 µM (active)
7 | CCCCn1c(=S)[nH]c2ccccc2c1=O | -7.63% (inactive) | –
8 | Fc1ccccc1COc1ccccc1CNCc1ccncc1 | 8.32% (inactive) | –
9 | CCOC(=O)N1CCC(=NNC(N)=O)CC1 | -13.5% (inactive) | –
10 | O=C1CC(c2ccccc2)C(=O)N1c1cccc(O)c1 (stereo not given) | 4.81% (inactive) | –
11 | COC(=O)c1ccc(CN2CCC(CO)(Cc3ccc(OC)cc3)CC2)cc1 | -1.03% (inactive) | –
12 | O=C(N/N=C\c1cc(Br)c(Br)o1)C1COc2ccccc2O1 (stereo not given) | – | 17.8 µM (active)
13 | Cc1ccc(NC(=O)CN2CCC(C(N)=O)CC2)cc1[N+](=O)[O-] | 10.7% (inactive) | –
14 | COc1ccc(/C=N\NC(=O)c2sc(N)nc2C)cc1OC | 2.89% (inactive) | –
15 | CC(=O)n1cc([C@@H]2C=C(C(=O)N3CCN(Cc4ccc5c(c4)OCO5)CC3)O[C@H](OCc3ccc(CO)cc3)C2)c2ccccc21 | – | 25.1 µM (active)
16 | Cc1c(C=O)n(C)n(-c2ccccc2)c1=O | -2.02% (inactive) | –
17 | CCc1nc2oc3ccccc3c(=O)c2c(=O)n1Cc1ccc(OC)cc1 | 8.05% (inactive) | –
18 | CCOC(=O)CCC(=O)OCC(=O)NC(C)C1CC2CCC1C2 (stereo not given) | – | 15.8 µM (active)
19 | COc1ccc(NC(=O)CN2CCN(S(=O)(=O)c3ccc(F)cc3)CC2)cc1Cl | -1.89% (inactive) | –
20 | O=C(C1=C[C@H](C2CC2)C[C@H](OCc2ccc(CO)cc2)O1)N1CCN(Cc2ccccc2)CC1 | -3.33% (inactive) | –
21 | CCOC(=O)NCc1ccc2c(c1)OCO2 | 4.82% (inactive) | –
22 | O=C1C[C@@H](O)[C@@H](O)[C@H]2[C@@H]3C(=O)N(Cc4ccc5c(c4)OCO5)C(=O)[C@@H]3CC[C@H]12 | -12% [at 13.5 µM] (inactive) and -15.2% [at 13.5 µM] (inactive) | –
23 | O=C(c1ccc(N2CCOCC2)c([N+](=O)[O-])c1)N1CCN(S(=O)(=O)c2cccs2)CC1 | -2.66% (inactive) | –
24 | COCCNC(=O)c1ccccc1NS(=O)(=O)c1ccc(C)c([N+](=O)[O-])c1 | -1.86% (inactive) | –
25 | CCCOc1ccc(NC(=O)CC2C(=O)N(C)C(=S)N2Cc2ccc3c(c2)OCO3)cc1 (stereo not given) | 4.02% (inactive) | –
26 | C/C(=N/NC(=O)CSc1ccccn1)c1ccc([N+](=O)[O-])cc1 | – | 20 µM (active)
27 | O=C(NC1CCC(O)CC1)c1ccc(S(=O)(=O)NCc2ccco2)cc1 (stereo not given) | 10% (inactive) | –
28 | O=C(COC(=O)CCc1nc2ccccc2c(=O)[nH]1)Nc1ccc(N2CCOCC2)cc1 | -2.55% (inactive) | –

Row | Structure (SMILES) | activity, negative = inhibition | Potency
29 | CCc1ccccc1NC(=S)N(CCN1CCCCCC1)Cc1ccco1 | -4.85% (inactive) | –
30 | CC(=O)c1c(-c2ccccc2)c2ccccc2[nH]c1=O | -7.94% (inactive) | –
31 | CCOC(=O)CNC(=O)c1nn(-c2cccc(OC)c2)c(=O)c2ccccc12 | -2.61% (inactive) | –
32 | CCCN(CCC)S(=O)(=O)c1ccc(C(=O)NNC(=O)c2cc(OC)c(OC)c(OC)c2)cc1 | 17.2% (inactive) | –
33 | CC1=C(C(=O)OC2CCCCC2)C(c2cccnc2)n2ncnc2N1 (stereo not given) | – | 20 µM (active)
34 | CN1CCC(=NNC(=O)c2ccc(N(Cc3ccc(Cl)cc3)S(C)(=O)=O)cc2)CC1 | – | 8.91 µM (active)
35 | COc1ccc(C(CC(=O)O)NC(=O)Cc2ccccc2)cc1 (stereo not given) | 5.83% (inactive) | –
36 | Cc1cc2c(cc1C)[n+](C)cn2CC(O)COCC1CC=CCC1 (stereo not given) | -2.51% (inactive) | –
37 | COc1ccccc1NC(=O)c1c(Br)cnn1C | 3.41% (inactive) | –
38 | N#CCCN1CCN(S(=O)(=O)c2ccc(S(=O)(=O)N3CCCC3)cc2)CC1 | -6.46% (inactive) | –
39 | COc1ccc(C2C(C(C)=O)=C(O)C(=O)N2Cc2cccnc2)cc1 (stereo not given) | 1.23% (inactive) | –
40 | N#Cc1ccc(-c2nc3cc(C#N)c(C#N)cc3nc2-c2ccccc2)cc1C#N | 23.4% (inactive) | –
41 | CN1CCN(/N=C/c2ccc(C#N)cc2)CC1 | -6.72% (inactive) | –
42 | O=C(CCNC(=O)Cn1ccc2ccccc2c1=O)NCCC1=CCCCC1 | -8.45% (inactive) | –
43 | Cc1ccc(NC(=O)Nc2ccccc2)c(Br)c1 | -2.88% (inactive) | –
44 | Nc1ccccc1Sc1ccc(C(F)(F)F)cc1[N+](=O)[O-] | 1.57% (inactive) | –
45 | O=C(NCCSc1ccccc1)c1ccco1 | -13% (inactive) | –
46 | CCOC(=O)N1CCN(C(=O)CSc2ccc(Cl)cc2)CC1 | -0.583% (inactive) | –
47 | CCOC(=O)c1sc(NC(=O)COc2ncnc3ccccc23)c(C(=O)OCC)c1C | -16.3% (inactive) | –
48 | Cc1csc(NC(=S)Nc2cccc(Cl)c2)n1 | -11% (inactive) | –
49 | COc1ccc(/C=N/NC(=O)c2cccc(C(F)(F)F)c2)cc1 | 143% (inactive) | –
50 | Cc1ccc(C2CC2C(=O)NN)cc1 (stereo not given) | – | 14.1 µM (active)
51 | O=C(O)c1cccc(NC(=O)c2cc(-c3cccc(Cl)c3)nc3ccccc23)c1 | -11.2% (inactive) | –
52 | COc1ccc2ccccc2c1CNc1nnnn1C | -6.21% (inactive) | –
53 | Cc1ccc(N(C(=O)c2sc(C)nc2C)C(C(=O)NC(C)(C)C)c2ccncc2)cc1 (stereo not given) | 12.4% (inactive) | –
54 | CCOC(=O)N1CCN(C(=O)c2cn(C)c3ccc(S(=O)(=O)N4CCCC4)cc3c2=O)CC1 | -12.2% (inactive) | –
55 | CCOC(=O)Nc1ccccc1N1C(=O)c2ccccc2C1=O | 10.7% (inactive) | –
